Experiment [1] is described as follows: qHTS assay to identify small molecule antagonists of the glucocorticoid receptor (GR) signaling pathway - cell viability counter screen (AID 720693). Note: nearly all actives have a fitted effect of over 55% in size. Note: potency is the fitted concentration of half-maximal effect. On the technique in general: Quantitative high-throughput screening tests each substance at several concentrations.
In experiment [2] the target is Androgen receptor (Homo sapiens) (UniProt P10275). Kind of experiment: qHTS assay to identify small molecule antagonists of the androgen receptor (AR) signaling pathway (AID 743035; active = well fitted inhibition curve with a large enough effect in the signal ratio in the repeat runs, not every such curve was filed as active; the % refers to the signal ratio; note: potency is the fitted concentration of half-maximal effect). The essentials:
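Antagonism is scored as loss of R1881-driven beta-lactamase reporter expression in HEK293 cells carrying the reporter under a UAS element, after 16 h co-treatment at 37C and a 2 h room-temperature FRET substrate read.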

The target is the same in experiment [3]. In words: qHTS assay to identify small molecule agonists of the androgen receptor (AR) signaling pathway (AID 743036; active = well fitted activation curve with a large enough effect in the signal ratio in the repeat runs, with a control signal flat, not every such curve was filed as active; the % refers to the signal ratio; note: % is set by controls: 0 for no effect and ±100 for the full control effect). In a few lines: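 AR-UAS-bla HEK293 cells, plated 4 h before dosing, were treated with compound for 16 h at 37C. beta-Lactamase reporter read after 2 h with LiveBLAzer B/G FRET substrate at room temperature.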
Experiment [4] shares this target. Kind of experiment: qHTS assay to identify small molecule agonists of the androgen receptor (AR) signaling pathway using the MDA cell line (AID 743040; note: % is set by controls: 0 for no effect and ±100 for the full control effect; nearly all actives have a fitted effect of over 20% in size). The essentials: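 Human breast carcinoma MDA-kb2 reporter cells (MMTV-luc, AR/GR elements) were treated for 16 h at 37C in 0% CO2 following a 5 h settling period. Signal was quantified by ONE-Glo luminescence.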

Experiment [5] in a line: qHTS assay to identify small molecule antagonists of the androgen receptor (AR) signaling pathway using the MDA cell line - cell viability counter screen (AID 743041; note: nearly all actives have a fitted effect of over 45% in size; note: potency is the fitted concentration of half-maximal effect). In a few lines: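 Same-well cytotoxicity was assessed by CellTiter-Fluor in MDA-kb2 AR-luc cells after 16 h of compound treatment under R1881 agonism.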
For experiment [6], the target named is Androgen receptor (Homo sapiens) (UniProt P10275). Kind of experiment: qHTS assay to identify small molecule antagonists of the androgen receptor (AR) signaling pathway using the MDA cell line (AID 743042; note: nearly all actives have a fitted effect of over 55% in size; note: potency is the fitted concentration of half-maximal effect). In a few lines: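 MDA-kb2 breast carcinoma cells carrying MMTV-luciferase (AR/GR responsive) were co-treated with compounds and the agonist R1881 for 16 h at 37C. Inhibition read as ONE-Glo luminescence; CellTiter-Fluor fluorescence measured in parallel for cytotoxicity.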

Experiment [7] is described as follows: qHTS assay to identify small molecule antagonists of the thyroid receptor (TR) signaling pathway - cell viability counter screen (AID 743064). Note: potency is the fitted concentration of half-maximal effect; nearly all actives have a fitted effect of over 50% in size. The essentials: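 GH3.TRE-Luc rat pituitary cells dosed after 4 hr plating, co-stimulated with T3 at 1 nM final, incubated 23.5 h at 37 C. Viability measured in the same wells by CellTiter-Fluor fluorescence after 30 min further at 37 C.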

Experiment [8] has as its system thyroid hormone receptor (rat, GH3 cells). Kind of experiment: qHTS assay to identify small molecule agonists of the thyroid receptor (TR) signaling pathway (AID 743066; calls by dose curve; note: % is set by controls: 0 for no effect and ±100 for the full control effect).
The nature of experiment [9]: qHTS assay to identify small molecule antagonists of the estrogen receptor alpha (ER-alpha) signaling pathway - cell viability counter screen (AID 743074; calls by dose curve;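 note: HEK293 cells carrying ER-alpha-UAS-bla reporter stimulated with 17beta-estradiol; nearly all actives have a fitted effect of over 45% in size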; note: potency is the fitted concentration of half-maximal effect).
Experiment [10] can be described thus: qHTS assay to identify small molecule antagonists of the estrogen receptor alpha (ER-alpha) signaling pathway using the BG1 cell line - cell viability counter screen (AID 743081).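 Note: compound given together with 17beta-estradiol as the ER stimulus; nearly all actives have a fitted effect of over 45% in size.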 Note: potency is the fitted concentration of half-maximal effect.
In a further experiment the target is Aromatase (Homo sapiens) (UniProt P11511). In words: qHTS assay to identify aromatase inhibitors (AID 743083). Note: nearly all actives have a fitted effect of over 55% in size. Note: potency is the fitted concentration of half-maximal effect.
The nature of experiment [11]: qHTS assay for identifying genotoxic compounds that show differential cytotoxicity against isogenic chicken DT40 cell lines with known DNA damage response pathways - Rev3 mutant cell line (AID 743014). Note: potency is the fitted concentration of half-maximal effect; nearly all actives have a fitted effect of over 55% in size.
The nature of experiment [12]: qHTS assay for identifying genotoxic compounds that show differential cytotoxicity against isogenic chicken DT40 cell lines with known DNA damage response pathways - Rad54/Ku70 mutant cell line (AID 743015). Note: potency is the fitted concentration of half-maximal effect; nearly all actives have a fitted effect of over 60% in size.
The nature of experiment [13]: qHTS assay to identify small molecule antagonists of the thyroid receptor (TR) signaling pathway (AID 743065). The essentials:
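GH3.TRE-Luc rat pituitary cells (two TREs driving luciferase) were dosed with compound, then stimulated with 1 nM T3 (final) for 23.5 h at 37 C. ONE-Glo luminescence was the read-out, with CellTiter-Fluor fluorescence as the cytotoxicity counter-screen.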

The target in experiment [14] is Estrogen receptor (Homo sapiens) (UniProt P03372). Kind of experiment: qHTS assay to identify small molecule antagonists of the estrogen receptor alpha (ER-alpha) signaling pathway (AID 743069; active = well fitted curve in the direction sought with a large enough effect in the signal ratio in the repeat runs, not every such curve was filed as active; the % refers to the signal ratio; note: % is set by controls: 0 for no effect and ±100 for the full control effect). In a few lines: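 Reporter cells (ER-alpha-bla, HEK293 background) are conditioned overnight in stripped-serum medium (2% charcoal-stripped FBS). Compound and 17beta-estradiol exposure runs 18 hr at 37C, 5% CO2.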

The target is the same in experiment [15]. Kind of experiment: qHTS assay to identify small molecule agonists of the estrogen receptor alpha (ER-alpha) signaling pathway (AID 743075; calls by dose curve;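 note: HEK293 GripTite cells with ER-alpha and UAS-driven beta-lactamase reporter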; note: potency is the fitted concentration of half-maximal effect; for activation: % is set by controls: 0 for no effect and ±100 for the full control effect). The note with it: HEK293 ER-alpha-UAS-bla, beta-lactamase FRET ratio, 18 h; activation: at 70.1 µM (top of the series).
Experiment [16] has the same target. Kind of experiment: qHTS assay to identify small molecule agonists of the estrogen receptor alpha (ER-alpha) signaling pathway using the BG1 cell line (AID 743079). Note: % is set by controls: 0 for no effect and ±100 for the full control effect; nearly all actives have a fitted effect of over 20% in size. The note with it: BG1Luc4E2 cells, ERE-luciferase agonist, 22 h.
A short description of experiment [17]: qHTS assay to identify small molecule antagonists of the androgen receptor (AR) signaling pathway - cell viability counter screen (AID 743033; note: nearly all actives have a fitted effect of over 45% in size; note: potency is the fitted concentration of half-maximal effect).
Experiment [18] is described as follows: qHTS assay for identifying genotoxic compounds that show differential cytotoxicity against isogenic chicken DT40 cell lines with known DNA damage response pathways - wild type cell line (AID 743012). Note: potency is the fitted concentration of half-maximal effect; nearly all actives have a fitted effect of over 60% in size. The essentials: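 Cells (DT40 wild type, 300/well) are treated with DMSO-dissolved compounds after a ~0.5 h pre-incubation and kept 40 h at 37 C/5% CO2. Viability is then measured by CellTiter-Glo luminescence following 30 min at room temperature.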

Experiment [19] in a line: qHTS assay to identify small molecule antagonists of the estrogen receptor alpha (ER-alpha) signaling pathway using the BG1 cell line (AID 743080; calls by dose curve;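 note: BG1 cells stimulated with 17beta-estradiol alongside compound; % is set by controls: 0 for no effect and ±100 for the full control effect; nearly all actives have a fitted effect of over 25% in size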). In a few lines:
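Endogenous full-length ER-alpha in BG1-Luc-4E2 cells drives a stably integrated 4×ERE luciferase gene; compounds were tested against 17beta-estradiol over 21.5 h, with luminescence and multiplexed viability fluorescence recorded.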

A number with no mark means an inactive call. Records with an inconclusive call do not appear. Activity calls are given as the source filed them. Unless noted, calls come from the whole dose curve; as a rule, active = well fitted curve in the direction sought with a large enough effect in the repeat runs; inconclusive = weak or mixed curves; inactive = no such curve, though single readings can be large; an effect the other way counts as inactive or inconclusive.

The values that follow come from PubChem BioAssay (Tox21).

Chain of Androgen receptor (Homo sapiens) (P10275 whole entry, looked up): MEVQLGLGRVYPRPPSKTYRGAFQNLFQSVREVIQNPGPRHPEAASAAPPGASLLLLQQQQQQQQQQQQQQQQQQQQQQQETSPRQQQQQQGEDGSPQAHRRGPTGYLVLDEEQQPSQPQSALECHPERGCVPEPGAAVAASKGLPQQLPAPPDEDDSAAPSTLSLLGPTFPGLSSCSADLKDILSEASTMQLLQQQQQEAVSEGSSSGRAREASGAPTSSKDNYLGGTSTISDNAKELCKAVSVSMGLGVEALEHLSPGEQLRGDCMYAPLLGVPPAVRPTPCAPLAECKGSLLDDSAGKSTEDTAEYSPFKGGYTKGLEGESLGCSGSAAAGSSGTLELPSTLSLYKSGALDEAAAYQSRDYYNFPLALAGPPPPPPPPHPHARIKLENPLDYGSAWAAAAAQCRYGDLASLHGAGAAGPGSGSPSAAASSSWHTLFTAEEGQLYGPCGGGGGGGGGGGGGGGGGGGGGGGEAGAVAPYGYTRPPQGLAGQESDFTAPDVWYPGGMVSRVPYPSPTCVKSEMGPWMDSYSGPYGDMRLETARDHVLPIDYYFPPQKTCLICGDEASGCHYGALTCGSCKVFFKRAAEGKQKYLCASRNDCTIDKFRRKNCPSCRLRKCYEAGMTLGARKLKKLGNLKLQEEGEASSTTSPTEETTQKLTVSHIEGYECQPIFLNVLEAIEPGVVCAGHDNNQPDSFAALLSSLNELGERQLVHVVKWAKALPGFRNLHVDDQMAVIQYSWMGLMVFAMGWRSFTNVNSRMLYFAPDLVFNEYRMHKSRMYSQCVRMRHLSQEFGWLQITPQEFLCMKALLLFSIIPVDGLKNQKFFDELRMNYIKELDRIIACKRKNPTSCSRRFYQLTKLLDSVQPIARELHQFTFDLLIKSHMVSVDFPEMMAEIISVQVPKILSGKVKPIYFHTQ
Chain of Aromatase (Homo sapiens) (P11511 whole entry, looked up): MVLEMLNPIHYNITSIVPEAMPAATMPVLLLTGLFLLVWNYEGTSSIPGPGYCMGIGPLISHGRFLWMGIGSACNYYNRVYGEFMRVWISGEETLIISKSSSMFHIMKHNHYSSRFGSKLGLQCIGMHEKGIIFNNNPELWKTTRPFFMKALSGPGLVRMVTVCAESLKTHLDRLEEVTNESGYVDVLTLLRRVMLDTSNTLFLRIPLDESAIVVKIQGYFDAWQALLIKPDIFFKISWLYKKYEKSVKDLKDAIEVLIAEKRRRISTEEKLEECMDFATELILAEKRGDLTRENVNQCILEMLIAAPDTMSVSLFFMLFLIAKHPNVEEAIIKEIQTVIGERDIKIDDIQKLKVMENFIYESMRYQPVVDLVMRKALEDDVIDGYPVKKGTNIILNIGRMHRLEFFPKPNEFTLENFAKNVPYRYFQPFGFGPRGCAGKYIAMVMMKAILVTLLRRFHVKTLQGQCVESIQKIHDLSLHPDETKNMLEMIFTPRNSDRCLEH
Chain of Estrogen receptor (Homo sapiens) (P03372 whole entry, looked up): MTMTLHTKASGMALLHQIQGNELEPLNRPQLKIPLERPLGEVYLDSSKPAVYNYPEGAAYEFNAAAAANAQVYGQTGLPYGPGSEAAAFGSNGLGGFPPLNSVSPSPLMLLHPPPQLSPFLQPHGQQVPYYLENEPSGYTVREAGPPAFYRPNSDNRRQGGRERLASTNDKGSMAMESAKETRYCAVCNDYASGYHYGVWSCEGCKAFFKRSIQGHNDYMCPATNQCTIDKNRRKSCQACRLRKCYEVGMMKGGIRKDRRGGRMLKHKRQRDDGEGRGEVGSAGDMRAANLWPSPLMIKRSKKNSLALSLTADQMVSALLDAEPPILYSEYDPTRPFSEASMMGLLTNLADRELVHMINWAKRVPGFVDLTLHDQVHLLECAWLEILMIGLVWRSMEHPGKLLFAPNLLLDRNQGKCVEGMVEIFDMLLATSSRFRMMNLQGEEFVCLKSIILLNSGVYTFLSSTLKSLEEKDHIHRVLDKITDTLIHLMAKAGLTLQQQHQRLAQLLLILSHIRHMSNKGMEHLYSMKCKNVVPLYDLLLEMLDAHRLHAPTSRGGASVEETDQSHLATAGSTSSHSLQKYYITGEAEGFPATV

For `C=C(C)C(=O)OCC[N+](C)(C)C`, the Potency entry in [1], in experiment [2], in [3], in experiment [4], in experiment [5] and in experiment [6] was “inactive” in each case. The Potency entry (in experiment [8]; in [9]; in experiment [10]; with Aromatase (Homo sapiens)) was “inactive” throughout. The Potency in experiment [7] was 60.9 µM (active).

With `O=c1cccccc1O`, the Potency entry in [1], in experiment [5], in experiment [8], in [14], in experiment [9] and in [15] was “inactive” in each case. The Potency entry in experiment [10] was “inactive”. Moreover, the Potency in experiment [11] was 27.8 µM (active); in [12], 55.5 µM (active); in [7] it was 19.7 µM (active); in [13] it was 17.6 µM (active). The activation in experiment [16] (at 95 µM (top of the series)) is -8.54%.

As for `C[C@@H](NCCCc1cccc(C(F)(F)F)c1)c1cccc2ccccc12`, the Potency in [1] was 13.4 µM (active); in experiment [11] it was 5.96 µM (active); in experiment [17] it was 19 µM (active); in experiment [7] it was 7.5 µM (active); in experiment [13] it was 8.41 µM (active); in experiment [9], 23.9 µM (active). Besides, the Potency with Aromatase (Homo sapiens) was 13.3 µM (active). Besides, the Potency result in experiment [4] and in [5] was “inactive” each time.

Turning to `COc1cccc2c1C(=O)c1c(O)c3c(c(O)c1C2=O)C[C@@](O)(C(=O)CO)C[C@@H]3O[C@H]1C[C@H](N)[C@H](O[C@@H]2CCCCO2)[C@H](C)O1`, the Potency in experiment [1] was 21.3 µM (active); in experiment [12], 0.0298 µM (active); in experiment [2], 8.49 µM (active); in experiment [6] it was 4.22 µM (active); in experiment [7] it was 1.68 µM (active); in experiment [13], 0.841 µM (active). In addition, the Potency was 4.25 µM [activator] (active) in experiment [15] and 9.44 µM (active) in experiment [10]. The Potency result (in experiment [17]; in experiment [4]; in experiment [9]; with Aromatase (Homo sapiens)) was “inactive” in each case.

`Nc1ccccc1O`: the Potency entry in experiment [1], in experiment [17], in experiment [8], in experiment [14], in [9] and in experiment [15] was “inactive” each time. The Potency in [12] was 5.38 µM (active); in experiment [5], 53.8 µM (active); in [7], 26.9 µM (active); in [13], 42.7 µM (active); with Aromatase (Homo sapiens), 67.7 µM (active).

Consider `CCN(CC)CCNC(=O)c1c(C)[nH]c(/C=C2\C(=O)Nc3ccc(F)cc32)c1C`, for which the Potency in experiment [18] was 5.96 µM (active); in experiment [11], 9.44 µM (active); in experiment [7], 26.6 µM (active); in experiment [10] it was 9.44 µM (active). For the same compound, the Potency entry in experiment [17], in experiment [5] and in experiment [9] was “inactive” in each case.

Regarding `O=c1[nH]sc2ccccc12`, the Potency in experiment [18] was 0.433 µM (active); in [11], 0.433 µM (active); in experiment [12], 0.686 µM (active); in experiment [7] it was 5.45 µM (active); in experiment [13], 3.06 µM (active); with Aromatase (Homo sapiens), 30.6 µM (active). In addition, the Potency entry in experiment [14], in [9], in experiment [15], in experiment [19] and in [10] was “inactive” throughout. Further, the activation in experiment [16] (at 70.3 µM (top of the series)) is -22%.

For `CCCCCCCCCOC(=O)c1ccc(O)cc1`, the Potency in experiment [11] is 19.1 µM (active); in experiment [12], 19.1 µM (active); in [2], 24.2 µM (active); with Aromatase (Homo sapiens), 30.2 µM (active). In addition, the Potency entry in experiment [4], in experiment [8] and in experiment [10] was “inactive” each time.

With `CCCCCCCCS(=O)C(C)Cc1ccc2c(c1)OCO2` (stereo unspecified), the Potency in experiment [11] is 69.9 µM (active); in experiment [7], 69.9 µM (active); in [13], 62.3 µM (active). The Potency entry in [3], in [4], in experiment [8], in experiment [9], in [15] and in experiment [10] was “inactive” in each case.

On to `CC(C)(C)c1ccc(C(=O)CCCN2CCC(OC(c3ccccc3)c3ccccc3)CC2)cc1`, for which the Potency in [18] was 4.22 µM (active); in [12], 5.96 µM (active); in experiment [7] it was 11.9 µM (active); in [13], 13.3 µM (active); in experiment [9], 23.9 µM (active). In addition, the Potency entry (in experiment [17]; in experiment [5]; with Aromatase (Homo sapiens)) was “inactive” each time.

`CCOC(=O)c1nc(C(Cl)(Cl)Cl)n(-c2ccc(Cl)cc2Cl)n1`: the Potency is 49 µM (active) in experiment [17], 68.6 µM (active) in experiment [6], 68.6 µM (active) in experiment [13] and 61.1 µM (active) with Aromatase (Homo sapiens). Moreover, the Potency entry in [4], in [5], in [9] and in [15] was “inactive” each time.

Regarding `CC1(C)CCC(C)(C)c2cc(C(=O)Nc3ccc(C(=O)O)cc3)ccc21`, the Potency was 24.3 µM (active) in [18], 49 µM (active) in experiment [2], 68.6 µM (active) in experiment [7] and 48.6 µM (active) in [13]. In addition, the Potency entry (in experiment [3]; in [4]; in experiment [9]; in experiment [15]; in [10]; in the experiment with Aromatase (Homo sapiens)) was “inactive” each time.
